From PubChem BioAssay (NCATS) come the findings set out here.

Test [1] has as its target Lysosomal acid glucosylceramidase (Homo sapiens) (UniProt P04062). In words: Glucocerebrosidase-p2 (AID 348; in the data active = potency below about 10 µM; also: potency is read from the fitted curve at half-maximal effect). To be noted: purified GBA, blue fluorogenic substrate, 40 min. A digest of the protocol:
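Compounds titrated from 0.6 nM upwards against 0.2 nM enzyme in pH 5.9 citric acid/KH2PO4, taurocholate, tween-20; blue fluorogenic substrate 80 uM, 40 min room temperature, stopped and read Ex 365/Em 440 for AC50.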

The nature of test [2]: AP1 Signaling Pathway (AID 357).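 Also: ME-180 reporter cells stimulated with EGF at its EC50 level; % is scaled to controls: 0 for no effect and ±100 for the full control effect.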 To be noted: ME-180 AP-1-bla reporter, EGF-induced, beta-lactamase ratio, 5 h; at 7.69 µM (top of the series) unless noted. In a few lines:
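Modulation of EGF-driven AP-1 transcription was assessed with a beta-lactamase reporter in ME-180 cells. Compound and EC50 EGF were co-incubated 5 hours at 37 °C before 2.5-hour CCF4 loading at room temperature and dual-emission reading.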

The target of test [3] is Cytochrome P450 1A2 (Homo sapiens) (UniProt P05177). In words: p450-cyp1a2 (AID 410; calls by dose curve; also: potency is read from the fitted curve at half-maximal effect;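 as to activity change, negative = inhibition: -100% = full effect of reference inhibitor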). The following applies: recombinant CYP1A2, luciferin-ME demethylation, luminescence; series mostly up to 11.4 µM. In a few lines: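 Human CYP1A2 (20nM) demethylated Luciferin-ME at its Km (100uM) in 100mM KPO4. After 10 min compound preincubation, NADPH regeneration ran the reaction 60 min at room temperature. Luciferin was read by luminescence, normalized to 57 uM furafylline.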
Sequence of Cytochrome P450 1A2 (Homo sapiens) (P05177 whole entry, looked up): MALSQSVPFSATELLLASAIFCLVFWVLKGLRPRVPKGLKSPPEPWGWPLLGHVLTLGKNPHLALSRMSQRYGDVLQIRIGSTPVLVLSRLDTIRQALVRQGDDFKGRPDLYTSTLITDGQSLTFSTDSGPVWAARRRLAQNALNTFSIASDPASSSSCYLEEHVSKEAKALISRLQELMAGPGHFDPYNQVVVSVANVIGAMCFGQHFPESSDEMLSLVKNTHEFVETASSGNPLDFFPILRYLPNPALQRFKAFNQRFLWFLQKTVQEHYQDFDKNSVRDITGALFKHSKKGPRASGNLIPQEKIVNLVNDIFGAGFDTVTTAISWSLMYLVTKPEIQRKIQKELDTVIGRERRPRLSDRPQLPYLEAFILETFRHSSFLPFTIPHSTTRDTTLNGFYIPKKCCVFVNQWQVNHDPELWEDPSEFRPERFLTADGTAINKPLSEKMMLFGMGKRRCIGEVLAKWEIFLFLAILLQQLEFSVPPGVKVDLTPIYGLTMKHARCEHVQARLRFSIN

The nature of test [4]: NFAT Signaling Pathway (AID 444).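 Also: carbachol stimulus at about its EC50 of 1 µM final; % is scaled to controls: 0 for no effect and ±100 for the full control effect.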 To be noted: Jurkat NFAT-bla M1, carbachol, beta-lactamase ratio, 5 h; at 7.69 µM (top of the series) unless noted. A digest of the protocol: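 Jurkat cells carrying an NFAT-driven β-lactamase reporter and co-transfected muscarinic M1 receptor were treated with compound plus carbachol (1 uM final, an EC50 level) for 5 h at 37 °C. CCF4 loading followed for 1 h at RT; 460/530 nm ratio gave %activity.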

A short description of test [5]: Stat Signaling Pathway (AID 446).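 Also: ME-180 cervical cancer cells given 40 pM IL-6 alongside compound; SIE-controlled beta-lactamase reporter measured as 460/530 nm FRET emission ratio; % is scaled to controls: 0 for no effect and ±100 for the full control effect.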 The following applies: ME-180 SIE beta-lactamase reporter, IL-6 stimulated, 5 h; at 7.69 µM (top of the series) unless noted. A digest of the protocol: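 Reporter line: ME-180 cervical carcinoma, SIE-beta-lactamase. Treatment: compound with 40 pM IL-6, 5 hrs, 37 C, in low-serum OPTI-MEM with 10 mM HEPES pH 7.3. Detection: 460/530 nm fluorescence.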

Test [6] deals with Glucocorticoid receptor (Homo sapiens) (UniProt P04150). In words: GR-GFP Redistribution (AID 450;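 active = compounds whose dose series gives a full or clear partial fitted curve of increased nuclear translocation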; also: potency is read from the fitted curve at half-maximal effect). To be noted: U2OS GR-GFP nuclear translocation, laser cytometry, 2 h.
Sequence of Glucocorticoid receptor (Homo sapiens) (P04150 whole entry, looked up): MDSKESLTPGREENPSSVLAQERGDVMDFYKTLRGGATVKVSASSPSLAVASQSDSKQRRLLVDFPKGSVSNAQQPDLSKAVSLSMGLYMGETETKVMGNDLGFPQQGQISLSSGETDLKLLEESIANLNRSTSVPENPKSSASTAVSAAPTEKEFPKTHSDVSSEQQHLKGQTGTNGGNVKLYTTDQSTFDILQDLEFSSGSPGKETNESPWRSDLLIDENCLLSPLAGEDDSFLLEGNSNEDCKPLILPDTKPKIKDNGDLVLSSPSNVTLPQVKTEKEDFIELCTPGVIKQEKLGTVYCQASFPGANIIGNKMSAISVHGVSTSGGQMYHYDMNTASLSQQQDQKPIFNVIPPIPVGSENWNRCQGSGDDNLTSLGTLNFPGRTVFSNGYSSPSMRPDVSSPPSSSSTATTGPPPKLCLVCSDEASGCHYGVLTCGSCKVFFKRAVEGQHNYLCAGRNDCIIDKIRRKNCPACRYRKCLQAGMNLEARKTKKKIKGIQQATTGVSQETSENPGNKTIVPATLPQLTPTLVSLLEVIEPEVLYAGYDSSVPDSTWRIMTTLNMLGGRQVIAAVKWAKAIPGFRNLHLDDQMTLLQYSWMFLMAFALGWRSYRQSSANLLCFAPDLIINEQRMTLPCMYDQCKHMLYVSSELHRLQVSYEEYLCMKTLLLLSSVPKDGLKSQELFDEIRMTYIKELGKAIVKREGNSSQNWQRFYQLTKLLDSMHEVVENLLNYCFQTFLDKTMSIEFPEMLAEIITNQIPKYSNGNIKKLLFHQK
For test [7] the target is unchanged. Description: GR-EFC Redistribution (AID 451; calls by dose curve; also: potency is read from the fitted curve at half-maximal effect). To be noted: CHO-K1 GR-EFC translocation, beta-gal luminescence, 2 h. In a few lines:
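CHO-K1 cells stably expressing nuclear-localized β-gal enzyme acceptor and GR fused C-terminally to the enzyme donor fragment; ligand-driven nuclear translocation restores β-gal by complementation. Compounds titrated up to 46 uM final, 2 h at 37 °C; luminescence read.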

In test [8] the target is Mitogen-activated protein kinase 10 (Mus musculus) (UniProt Q61831). In words: JNK3 AlphaScreen Assay (AID 530).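 Also: kinase came from lysate of stimulated human HepG2 cells; signal reports phosphorylation of biotinylated GST-cJun 1-79 at Ser73 with 10 µM ATP; % is scaled to controls: 0 for no effect and ±100 for the full control effect.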 The following applies: JNK3 lysate, c-Jun phosphorylation; series mostly up to 11.4 µM. A digest of the protocol:
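JNK3 came from HepG2 lysates pre-activated with IL-1beta and TNF-alpha and phosphorylated biotinylated GST-cJun (1-79) at 10 uM ATP, pH 7.6, room temperature. Compounds were titrated. AlphaScreen signal used anti-phospho-cJun (Ser73) antibody.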
On the technique in general: In Alpha technology, singlet oxygen from a donor bead excites a nearby acceptor bead.

The target in test [9] is 3',5'-cyclic-AMP phosphodiesterase 4B (Homo sapiens) (UniProt Q07343). In words: qHTS Assay for Inhibitors of PDE-IV (AID 607; active = well fitted activation curve with a large enough effect in the main read-out, with a control signal flat, not every such curve was filed as active; also: % of control where 0% means no effect). To be noted: HEK293 ACTOne CNG channel cells, membrane potential fluorescence; series mostly up to 22.9 µM. In a few lines:
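Cell-based read-out of cAMP via a modified cyclic nucleotide-gated channel and membrane potential dye (535/590 nm) in HEK293 cells expressing PDE4 endogenously. Compounds tested up to 22.9 uM final; 100 uM RO 20-1724 reference.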
(In general: In qHTS, concentration-response curves come from the screen itself.)

The target in test [10] is Cytochrome P450 3A4 (Homo sapiens) (UniProt P08684). In words: qHTS Assay for Activators of Cytochrome P450 3A4 (AID 885; active = well fitted curve in the direction sought with a large enough effect; an effect the other way counts as inactive or inconclusive; also: nearly all actives have a fitted effect of over 65% in size). The following applies: recombinant CYP3A4, Luciferin-PPXE luminescence, 60 min; series mostly up to 11.4 µM. In a few lines: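 Signal was normalized against complete inhibition by 57 uM ketoconazole. The reaction used 20nM CYP3A4 with 25uM Luciferin-PPXE, 10-min compound preincubation and a 60-min NADPH-supported step at RT.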
Sequence of Cytochrome P450 3A4 (Homo sapiens) (P08684 whole entry, looked up): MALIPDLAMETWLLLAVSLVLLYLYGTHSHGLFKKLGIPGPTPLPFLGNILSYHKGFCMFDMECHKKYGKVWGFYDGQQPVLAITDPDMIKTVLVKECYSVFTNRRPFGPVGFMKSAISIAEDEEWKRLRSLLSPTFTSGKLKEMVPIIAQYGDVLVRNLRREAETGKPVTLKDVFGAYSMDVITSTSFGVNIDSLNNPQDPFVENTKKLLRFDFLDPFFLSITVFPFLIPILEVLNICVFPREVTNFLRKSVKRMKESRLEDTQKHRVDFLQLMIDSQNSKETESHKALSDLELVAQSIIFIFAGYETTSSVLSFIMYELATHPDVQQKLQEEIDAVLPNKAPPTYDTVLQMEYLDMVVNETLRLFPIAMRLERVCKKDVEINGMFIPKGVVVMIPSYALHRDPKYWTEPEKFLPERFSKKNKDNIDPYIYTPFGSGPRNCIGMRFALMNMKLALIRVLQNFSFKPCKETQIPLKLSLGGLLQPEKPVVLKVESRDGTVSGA

Test [11] deals with Cytochrome P450 2D6 (Homo sapiens) (UniProt P10635). Description: qHTS Assay for Inhibitors and Substrates of Cytochrome P450 2D6 (AID 891; active = well fitted curve in the direction sought with a large enough effect; an effect the other way counts as inactive or inconclusive; also: nearly all actives have a fitted effect of over 60% in size; also: potency is read from the fitted curve at half-maximal effect). The following applies: recombinant CYP2D6, luciferin-ME EGE luminescence; series mostly up to 11.4 µM. A digest of the protocol: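 Human CYP2D6 (5 nM) with 30 uM Luciferin-ME EGE (at Km) in 100 mM KPO4, compound preincubated 10 min, then NADPH regeneration system for 60 min at room temperature. Luciferin read by luminescence; normalized to 1.43 uM quinidine.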
Sequence of Cytochrome P450 2D6 (Homo sapiens) (P10635 whole entry, looked up): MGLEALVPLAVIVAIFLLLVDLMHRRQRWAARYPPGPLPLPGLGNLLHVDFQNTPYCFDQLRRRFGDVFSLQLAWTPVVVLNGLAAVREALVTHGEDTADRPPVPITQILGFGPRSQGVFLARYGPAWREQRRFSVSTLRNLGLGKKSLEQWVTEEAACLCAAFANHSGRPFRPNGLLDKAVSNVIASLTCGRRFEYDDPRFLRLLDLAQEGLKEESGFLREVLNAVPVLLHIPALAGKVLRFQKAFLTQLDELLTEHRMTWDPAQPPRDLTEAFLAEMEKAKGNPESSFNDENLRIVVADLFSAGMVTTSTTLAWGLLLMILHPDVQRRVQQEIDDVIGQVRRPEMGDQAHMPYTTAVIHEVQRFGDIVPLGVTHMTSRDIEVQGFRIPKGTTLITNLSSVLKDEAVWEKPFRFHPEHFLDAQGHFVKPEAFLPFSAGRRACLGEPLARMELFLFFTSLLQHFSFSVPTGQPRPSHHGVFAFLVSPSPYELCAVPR

The target of test [12] is Cytochrome P450 2C19 (Homo sapiens) (UniProt P33261). Description: qHTS Assay for Inhibitors and Substrates of Cytochrome P450 2C19 (AID 899; active = well fitted curve in the direction sought with a large enough effect; an effect the other way counts as inactive or inconclusive; also: potency is read from the fitted curve at half-maximal effect; nearly all actives have a fitted effect of over 60% in size). The following applies: recombinant CYP2C19, luciferin-H EGE luminescence; series mostly up to 11.4 µM. In a few lines:
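In 50mM KPO4, the reaction held 5nM enzyme and KM-level (10uM) Luciferin-H EGE; it ran 60 min at 37C after NADPH regeneration and a 10 min compound preincubation. Luminescence values were scaled to 57uM ketoconazole as complete inhibition.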

SMILES strings stand for the structures. Inconclusive results are not listed. Calls of active or inactive are those of the source. Unless noted, calls follow the shape of the dose curve; as a rule, active = well fitted curve in either direction with a large enough effect (not every such curve was filed as active); inconclusive = small, poorly fitted or top-dose-only effect, or another doubt; inactive = flat fitted curve, though single readings scatter.

Sequence of Lysosomal acid glucosylceramidase (Homo sapiens) (P04062 whole entry, looked up): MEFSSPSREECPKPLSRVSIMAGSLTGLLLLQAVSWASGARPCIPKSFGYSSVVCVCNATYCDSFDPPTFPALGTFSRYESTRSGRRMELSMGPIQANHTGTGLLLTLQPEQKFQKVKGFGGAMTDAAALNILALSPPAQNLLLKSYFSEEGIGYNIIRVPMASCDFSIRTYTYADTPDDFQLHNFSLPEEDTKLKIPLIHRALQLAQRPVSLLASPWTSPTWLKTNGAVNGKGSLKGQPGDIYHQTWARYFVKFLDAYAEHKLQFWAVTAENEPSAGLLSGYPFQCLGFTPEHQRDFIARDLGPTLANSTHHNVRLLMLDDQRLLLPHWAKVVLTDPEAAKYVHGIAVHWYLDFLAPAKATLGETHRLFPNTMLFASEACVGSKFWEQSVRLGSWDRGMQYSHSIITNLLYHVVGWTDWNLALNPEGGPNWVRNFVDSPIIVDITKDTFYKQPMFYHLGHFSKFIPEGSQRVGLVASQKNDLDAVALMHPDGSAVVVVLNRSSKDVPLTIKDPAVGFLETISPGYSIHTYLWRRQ
Sequence of 3',5'-cyclic-AMP phosphodiesterase 4B (Homo sapiens) (Q07343 whole entry, looked up): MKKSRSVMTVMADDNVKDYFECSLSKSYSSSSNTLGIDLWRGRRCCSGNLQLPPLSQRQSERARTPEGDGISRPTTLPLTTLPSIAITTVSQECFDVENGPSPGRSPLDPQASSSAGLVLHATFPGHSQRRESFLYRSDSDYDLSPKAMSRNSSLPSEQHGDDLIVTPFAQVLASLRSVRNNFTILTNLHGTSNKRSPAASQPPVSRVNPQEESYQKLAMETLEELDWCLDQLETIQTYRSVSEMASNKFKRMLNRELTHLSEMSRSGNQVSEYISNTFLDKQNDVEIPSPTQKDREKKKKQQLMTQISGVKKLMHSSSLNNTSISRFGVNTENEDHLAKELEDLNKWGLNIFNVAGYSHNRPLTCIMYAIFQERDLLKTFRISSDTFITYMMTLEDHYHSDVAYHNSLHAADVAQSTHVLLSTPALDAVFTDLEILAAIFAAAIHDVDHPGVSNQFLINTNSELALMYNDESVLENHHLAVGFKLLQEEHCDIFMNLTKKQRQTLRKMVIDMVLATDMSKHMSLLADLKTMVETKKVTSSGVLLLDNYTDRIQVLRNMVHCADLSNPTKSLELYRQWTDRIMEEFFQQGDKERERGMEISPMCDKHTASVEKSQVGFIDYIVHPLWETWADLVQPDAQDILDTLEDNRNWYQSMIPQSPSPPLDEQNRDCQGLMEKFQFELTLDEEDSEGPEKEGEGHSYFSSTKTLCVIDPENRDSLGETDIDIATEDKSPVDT
Sequence of Cytochrome P450 2C19 (Homo sapiens) (P33261 whole entry, looked up): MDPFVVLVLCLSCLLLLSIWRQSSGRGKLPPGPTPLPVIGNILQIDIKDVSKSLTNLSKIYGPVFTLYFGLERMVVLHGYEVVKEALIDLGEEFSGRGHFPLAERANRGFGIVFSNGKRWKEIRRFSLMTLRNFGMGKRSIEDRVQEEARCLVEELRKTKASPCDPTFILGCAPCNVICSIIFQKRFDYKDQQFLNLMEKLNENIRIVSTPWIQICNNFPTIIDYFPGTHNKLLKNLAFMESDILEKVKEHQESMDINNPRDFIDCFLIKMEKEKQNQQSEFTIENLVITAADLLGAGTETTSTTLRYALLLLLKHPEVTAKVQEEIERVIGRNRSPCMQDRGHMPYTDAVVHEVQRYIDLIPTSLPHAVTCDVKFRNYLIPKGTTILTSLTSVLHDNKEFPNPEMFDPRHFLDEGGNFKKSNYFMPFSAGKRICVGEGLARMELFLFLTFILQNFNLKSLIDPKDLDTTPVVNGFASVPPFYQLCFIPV

As for `COCCn1c(=O)c(-c2ccccc2)nc2cnc(Oc3ccccc3)nc21`, the Potency was > 11.4 µM (inactive) in [1], 1.58 µM (active) in test [3], > 9.22 µM (inactive) in test [6] and > 46 µM (inactive) in test [7]. The activity change, negative = inhibition in test [2] is -29.9% (inactive); in [4] it was -6.49% (inactive). For the same compound, the activity, negative = inhibition in [5] is -4.14% (inactive). Also, the Potency entry in test [8], in test [9] and in test [10] was “inactive” each time.

Turning to `O=C(CSc1nc2ccc([N+](=O)[O-])cc2s1)c1ccc2ccccc2c1`, the Potency in test [1] was > 11.4 µM (inactive); in test [3], 3.16 µM (active); in test [6], > 46 µM (inactive); in [7], > 9.22 µM (inactive). Further, the results for the activity change, negative = inhibition in test [2] and in test [4] were -4.94% (inactive) and 9.35% (inactive), respectively. For the same compound, the activity, negative = inhibition in test [5] was 8.96% (inactive). Moreover, the Potency entry in [8], in [9] and in test [10] was “inactive” each time.

For the compound `O=S1(=O)[C@H]([C@H]2CC3c4ccccc4C2c2ccccc23)[C@@H](N2CCCCC2)[C@@H]1c1ccccc1`, the Potency in test [1] was > 11.4 µM (inactive); in test [6] it was > 46 µM (inactive); in test [7] it was > 9.22 µM (inactive); in test [11], 3.16 µM (active); in [12], 2.51 µM (active). Also, the values for the activity change, negative = inhibition in test [2], in test [3] and in [4] were 28.4% (inactive), 1.6% [at 2.29 µM] (inactive) and -27.2% (inactive), respectively. For the same compound, the activity, negative = inhibition in [5] was 10.9% (inactive). Also, the Potency result in [8], in [9] and in test [10] was “inactive” in each case.

For the compound `Cc1ccc2nc(CC(=O)c3ccc4ccccc4c3)c(=O)[nH]c2c1`, the Potency in test [1] is > 11.4 µM (inactive); in [3], 2 µM (active); in test [6] it was > 46 µM (inactive); in test [7] it was > 9.22 µM (inactive). In addition, the figures for the activity change, negative = inhibition in test [2] and in test [4] were 6.36% (inactive) and -17.8% (inactive), respectively. Also, the activity, negative = inhibition in test [5] was 12.1% (inactive). For the same compound, the Potency entry in [8], in test [9] and in test [10] was “inactive” in each case.

As to `Nc1n[nH]c2ccccc12`, the results for the Potency in test [1], in test [6] and in [7] were > 11.4 µM (inactive), > 46 µM (inactive) and > 9.22 µM (inactive), respectively. Further, the activity change, negative = inhibition in test [2] was -6.63% (inactive); in test [3], -9.1% [at 2.29 µM] (inactive); in test [4], 3.29% (inactive). Besides, the activity, negative = inhibition in test [5] is -1.94% (inactive). Besides, the Potency entry in test [8], in [9] and in test [10] was “inactive” each time.

`S=C(Nc1ccc2c(c1)Cc1ccccc1-2)Nc1ccc2c(c1)Cc1ccccc1-2`: the Potency in [1] is > 11.4 µM (inactive); in [3], 0.2 µM (active); in test [6], > 46 µM (inactive); in test [7] it was > 9.22 µM (inactive). The values for the activity change, negative = inhibition in test [2] and in [4] were -4.53% (inactive) and 9.24% (inactive), respectively. In addition, in test [5], the activity, negative = inhibition is 3.09% (inactive). Also, the Potency result in test [8], in test [9] and in test [10] was “inactive” in each case.

With `C[C@@]12CCC(=O)C=C1CC[C@H]1[C@@H]2[C@@H](O)C[C@]2(C)[C@@H]1CC[C@@]2(O)C(=O)COC(=O)C1CCCC1`, the Potency in [1] was > 11.4 µM (inactive); in test [6], 0.0333 µM (active); in [7], 0.61 µM (active). Besides, the activity change, negative = inhibition was -7.32% (inactive) in test [2] and 4.12% (inactive) in test [4]. Further, the Potency entry in test [3], in test [8], in test [9] and in test [10] was “inactive” throughout. Moreover, the activity, negative = inhibition in [5] was -0.238% (inactive).

For the compound `N#C/C(=C\NC(=S)c1ccncc1)c1nc2ccccc2s1`, the Potency in test [1] was > 11.4 µM (inactive); in test [3], 3.16 µM (active); in test [6], > 46 µM (inactive); in test [7] it was > 9.22 µM (inactive). Besides, the activity change, negative = inhibition in test [2] was -3.92% (inactive); in test [4], 8.12% (inactive). In [5], the activity, negative = inhibition is 11.3% (inactive). Also, the Potency result in test [8], in test [9] and in [10] was “inactive” throughout.

Take `N#CCCSC(=S)[C@H]1CCCC1=N`: the Potency is > 11.4 µM (inactive) in test [1], 3.16 µM (active) in test [3], > 46 µM (inactive) in [6] and > 9.22 µM (inactive) in test [7]. Besides, the activity change, negative = inhibition is 13.5% (inactive) in test [2] and -9.46% (inactive) in test [4]. Further, the activity, negative = inhibition in test [5] was -9.66% (inactive). In addition, the Potency result in [8], in test [9] and in test [10] was “inactive” in each case.

On to `CC1=NCC[N@@+]1(CCc1ccccc1)Cc1ccccc1`, for which the Potency in [1] is > 11.4 µM (inactive); in [6], > 46 µM (inactive); in test [7] it was > 9.22 µM (inactive); in test [11] it was 0.0501 µM (active). Further, the activity change, negative = inhibition in [2] is -5.92% (inactive); in test [4] it was -20.4% (inactive). The Potency entry in test [3], in test [8] and in [9] was “inactive” throughout. The activity, negative = inhibition in [5] is 11.6% (inactive).

On to `O=C(O)CCC(=O)c1ccc2ccc3cccc4ccc1c2c34`, for which the Potency in test [1] is > 11.4 µM (inactive); in [3], 1.26 µM (active); in [6], > 46 µM (inactive); in [7], > 9.22 µM (inactive). The activity change, negative = inhibition is 5.4% (inactive) in test [2] and 19.9% (inactive) in [4]. In addition, in test [5], the activity, negative = inhibition was -5.24% (inactive). The Potency result in [8], in test [9] and in [11] was “inactive” each time.

Consider `c1ccc2c(c1)nnn2CN1CCOCC1`, for which the Potency in test [1] was > 11.4 µM (inactive); in test [6], > 46 µM (inactive); in test [7], > 9.22 µM (inactive). Also, the activity change, negative = inhibition in test [2] was 1.95% (inactive); in [4], -0.506% (inactive). The Potency result in test [3], in [8], in test [9] and in [11] was “inactive” each time. In addition, the activity, negative = inhibition in test [5] was -18.4% (inactive).

For `S=C(Nc1ccc2cn[nH]c2c1)Nc1ccc2cn[nH]c2c1`, the Potency in [1] is > 11.4 µM (inactive); in [3] it was 0.126 µM (active); in test [6], > 46 µM (inactive); in [7] it was > 9.22 µM (inactive); in test [11] it was 2 µM (active). For the same compound, the figures for the activity change, negative = inhibition in test [2] and in test [4] were -15% (inactive) and 19.4% (inactive), respectively. Besides, the activity, negative = inhibition in [5] was 1.71% (inactive). The Potency result in test [8] and in [9] was “inactive” each time.
